Source: PubChem BioAssay (National Center for Advancing Translational Sciences (NCATS))
Shown are actives, neighbours in structure and some others; about 12% of the full set was active somewhere.
Pf growth 48h: Primary qHTS for delayed death inhibitors of the malarial parasite plastid, 48 hour incubation. P. falciparum luciferase growth in erythrocytes, 48 h. Potency, µM (top dose mostly 28.7 µM), for inactives: top-dose activity change, negative = inhibition, most hits filed as inhibitors. hit rate 5.9% among 310,000. AID 504832, 2011; further: on the % scale 0 is the no-effect control and ±100 the full control effect
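Erythrocytes infected with P. falciparum carrying an integrated firefly luciferase reporter (2% hematocrit, 0.1% parasitemia final) were exposed to compounds in RPMI 1640 with 0.5% Albumax at 37 C, 5% CO2. Growth inhibition was scored as reduced luminescence.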
AmpC inh detg: qHTS Inhibitors of AmpC Beta-Lactamase (assay with detergent). hit rate 0.041% among 370,000. Potency, µM (series often up to 114 µM), inactives show top-dose activity change, negative = inhibition, most hits filed as inhibitors. P00811. AmpC hydrolysis of nitrocefin, absorbance 480 nm, 0.01% Triton. AID 485294, 2010;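 further: 0% = no-compound wells and -100% = no-enzyme wells; nearly all actives have a fitted effect of over 25% in size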
Target sequence (P00811 whole entry, looked up): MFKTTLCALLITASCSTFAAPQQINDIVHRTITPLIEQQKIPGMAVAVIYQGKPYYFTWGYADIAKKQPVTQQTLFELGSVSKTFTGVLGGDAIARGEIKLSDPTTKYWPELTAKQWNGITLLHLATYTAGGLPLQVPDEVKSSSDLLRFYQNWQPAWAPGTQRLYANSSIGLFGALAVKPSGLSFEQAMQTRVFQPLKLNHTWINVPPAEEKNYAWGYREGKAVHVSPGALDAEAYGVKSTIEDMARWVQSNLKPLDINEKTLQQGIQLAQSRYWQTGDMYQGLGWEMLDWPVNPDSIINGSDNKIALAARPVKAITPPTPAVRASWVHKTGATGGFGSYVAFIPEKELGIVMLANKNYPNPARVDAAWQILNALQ
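AmpC (5.3 nM in the dispensed reagent) in 20 mM phosphate pH 7.0 with 0.01% (detergent screen) or 0.0001% Triton X-100 was preincubated with compounds for 15 min at room temperature. Nitrocefin was then added from an 800 uM solution, and hydrolysis was followed at 480 nm.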
Sm TGR block: qHTS Assay for the Inhibitors of Schistosoma Mansoni Peroxiredoxins | Schistosoma mansoni thioredoxin glutathione reductase (TGR), Q962Y6 | purified TGR, DTNB reduction, TNB absorbance 405 nm | AID 485364, 2010 | Potency, µM (series often up to 114 µM), for the others: top-dose activity change, negative = inhibition, actives largely listed as inhibitors | hit rate 3% among 360,000; further: on the % scale 0 is the no-effect control and ±100 the full control effect; nearly all actives have a fitted effect of over 60% in size
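Kinetic colorimetric format: TGR-catalysed, NADPH-driven DTNB reduction monitored via TNB absorbance. Enzyme dispensed at 20 nM; compound exposure 15 min at room temperature before reaction start.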
SARS PLP yeast: qHTS of Yeast-based Assay for SARS-CoV PLP. hit rate 0.19% among 330,000. AID 485353, 2010. Potency, µM (series often up to 32.9 µM), inactives show at the highest dose activity, positive = growth rescue, usual class: activators. S. cerevisiae expressing SARS-CoV PLpro, growth rescue; calls by dose curve; further: 0% is about no effect; nearly all actives have a fitted effect of over 55% in size
AmpC inh no detg: qHTS Inhibitors of AmpC Beta-Lactamase (assay without detergent) | P00811 | AmpC nitrocefin hydrolysis, absorbance 480 nm, 0.0001% Triton | Potency, µM (series often up to 57.1 µM), for inactives: top-dose activity change, negative = inhibition, hits mostly inhibitors | hit rate 0.52% among 330,000 | AID 485341, 2010;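 further: plate controls were no compound for no effect and no enzyme for full effect; nearly all actives have a fitted effect of over 20% in size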
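AmpC (5.3 nM in the dispensed reagent) in 20 mM phosphate pH 7.0 with 0.01% (detergent screen) or 0.0001% Triton X-100 was preincubated with compounds for 15 min at room temperature. Nitrocefin was then added from an 800 uM solution, and hydrolysis was followed at 480 nm.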
Pf growth 96h: Primary qHTS for delayed death inhibitors of the malarial parasite plastid, 96 hour incubation | AID 504834, 2011 | P. falciparum luciferase reporter growth, 96 h | Potency, µM (top dose mostly 28.7 µM), for inactives: at the highest dose activity change, negative = inhibition, most hits filed as inhibitors | hit rate 6.9% among 320,000; further: on the % scale 0 is the no-effect control and ±100 the full control effect
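Cell-based qHTS: luciferase-tagged P. falciparum in erythrocytes (2% hematocrit, 0.05% parasitemia final) incubated with compounds for 96 hours, 37 C, 5% CO2; luciferase detection reagent then added and luminescence measured.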
The depositor's hits bear a star; u = inconclusive; x = no result given. Unless noted, the call rests on the fitted dose curve; in most records, active means well fitted curve in the direction sought with a large enough effect; inconclusive means small, poorly fitted or top-dose-only effect, or another doubt; inactive means no such curve, though single readings can be large; an effect the other way counts as inactive or inconclusive. Potency means the concentration at half of the fitted maximal effect.

SMILES	Pf growth 48h	AmpC inh detg	Sm TGR block	SARS PLP yeast	AmpC inh no detg	Pf growth 96h
CCCOc1cc(N(CC)CC)ccc1/C=C(/C#N)c1nc2ccc(C)cc2[nH]1	7.4µM*	5%	0%	-9%	-51%	2.6µM*
O=C1NC(=O)N(c2ccccc2)C(=O)/C1=C/c1ccc(Sc2ccccc2)o1	u	-6%	25µM*	4%	-47%	-8%
COc1ccc(N(CC(=O)N2CCc3ccccc3C2)S(=O)(=O)c2ccc(C)cc2)cc1Cl	x	-6%	-3%	x	x	x
O=C(Cc1cccs1)NNC(=O)C12CC3CC(CC(C3)C1)C2	10µM*	-16%	-5%	2%	-3%	-2%
O=C(c1cc2c(F)cccc2s1)N1CCCC1	-10%	2%	x	-1%	-13%	8%
Cc1cccnc1NC(=O)c1ccc(NS(=O)(=O)/C=C/c2ccccc2)cc1	u	u	0%	7%	u	-1%
Cc1cccc(NC(=O)CNC(=O)c2ccc(-n3cncn3)c([N+](=O)[O-])c2)c1C	10%	u	4%	0%	-11%	2%
COC(=O)C(=Cc1ccc(OCc2ccc([N+](=O)[O-])cc2)c(OC)c1)C(=O)OC	u	-2%	-33%	-4%	-8%	-2%
CC(=O)c1ccc(N2CCN(C(=O)CN3C(=O)NC4(CCCCC4)C3=O)CC2)c(F)c1	u	0%	-2%	4%	-10%	u
CC(C)(C)N1C(=O)Cc2c1nc(N)c1c(N)nc(N3CCCCC3CO)c(C#N)c21 (centres undefined)	u	-5%	u	1%	12%	5.9µM*
Cn1c2ccccc2c(=O)c2ccc(-c3ccc4c(c3)OCO4)cc21	56%	-10%	-20%	-7%	-32%	9.3µM*
CC(C)(C)c1ccc(C(=O)NNc2cc(Cl)cc(Cl)c2)cc1	-10%	7%	1%	-1%	-52%	-25%
CCOc1cc(CN2CCCC(C(=O)c3cccc(C(F)(F)F)c3)C2)ccc1O (centres undefined)	5.2µM*	-3%	u	0%	42%	8%
Cc1cc(Cn2nnc3ccccc32)c(O)c(C(C)(C)C)c1	12µM*	3%	0%	1%	-17%	u
CC(C)[C@@]1(NC(=O)[C@@H]2C[C@@H]3c4cccc5[nH]cc(c45)C[C@H]3N(C)C2)O[C@@]2(O)[C@@H]3CCCN3C(=O)[C@H](Cc3ccccc3)N2C1=O	1.9µM*	-3%	-14%	-4%	180%	1.9µM*
OC(Cc1ccccc1)(c1ccccc1)C1CN2CCC1CC2 (centres undefined)	x	u	7%	-3%	-2%	u
CC1=NCCN1CCNC(=O)Nc1cc(C)cc(C)c1	2%	7%	11%	0%	-5%	17%
CC(=O)c1c(C)[nH]c(C(=O)CN2CCN(S(=O)(=O)c3ccccc3)CC2)c1C	13%	-5%	45µM*	3%	-10%	16%
Cc1nc(CCNC(=O)CC2C(=O)NCCN2Cc2ccccc2)sc1C (centres undefined)	20%	u	u	2%	65%	u
COc1cc(OC)cc(C(=O)Oc2c(CN3CCOCC3)cc(Cl)c3cccnc23)c1	1.5µM*	7%	-10%	3%	78%	0.93µM*
Cc1cc(C)cc(NC(=S)/N=C(\N)Nc2nc(C)c3ccccc3n2)c1	u	-5%	4%	u	-24%	13µM*
Cc1nnc(SC(=O)N2c3ccccc3Sc3ccccc32)s1	10µM*	-1%	-21%	18%	34%	x
C=CCNC(=O)c1ccccc1NS(=O)(=O)c1ccccc1	-7%	-10%	6%	-3%	-16%	9.3µM*
Cc1nnc(SC2CC(=O)N(c3ccccc3)C2=O)s1 (centres undefined)	27%	3%	2.5µM*	-94%	-8%	156%
COc1cc(-c2cc(=O)c3c(O)cc(O)cc3o2)ccc1O	u	7%	-35%	-1%	-51%	13µM*
SMILES	Pf growth 48h	AmpC inh detg	Sm TGR block	SARS PLP yeast	AmpC inh no detg	Pf growth 96h
O=C(O)c1ccccc1-c1c2cc(Br)c(=O)c(Br)c-2oc2c(Br)c(O)c(Br)cc12	-11%	x	x	x	x	u
COc1ccc(CNC(=O)Nc2ccc3c(c2)N(C)C(=O)c2ccccc2S3)cc1	x	17%	-4%	x	x	x
COC(=O)c1ccc(C2c3c(oc4cc(C)c(C)cc4c3=O)C(=O)N2c2ccccn2)cc1 (centres undefined)	x	19%	u	x	x	x
COc1ccc(-c2cc(C(=O)N/N=C/c3sccc3C)c3ccccc3n2)c(OC)c1	x	-10%	4%	-3%	27%	12µM*
CCCCP(=O)(O)c1ccccc1	25%	u	10%	5%	-9%	u
COCCn1c(=S)[nH]c2cc(C(=O)N3CCN(c4cccc(Cl)c4)CC3)ccc2c1=O	-1%	2%	-2%	3%	-1%	12µM*
O=C(CSc1ccc(-c2ccco2)nn1)NCc1ccc(F)cc1	-9%	-4%	35µM*	15%	-21%	-9%
Cc1cc(N2CCC(C)CC2)nc2cccc(O)c12	x	u	u	-9%	-29%	12µM*
Cc1ccc2oc(-c3cccc(NC(=O)c4sc5c([N+](=O)[O-])cccc5c4Cl)c3)nc2c1	x	0%	0%	x	x	x
CCCCC(=O)/C=C/n1c(=S)oc2ccccc21	35%	-13%	0%	7%	-24%	47%
Fc1ccccc1CCNCc1ccccc1	21%	-4%	-11%	u	-32%	25%
Cc1ccc(N2C(=O)CCSC23C(=O)N(Cc2ccccc2)c2ccccc23)cc1F (centres undefined)	x	-6%	2%	x	x	x
CC1(C)C2CCC1(C)C(NCC(O)COc1ccc(C#N)cc1)C2 (centres undefined)	x	u	-24%	2%	-23%	4.1µM*
NS(=O)(=O)c1ccc(NC(=O)COC(=O)c2ccc(S(=O)(=O)N3CCOCC3)cc2)cc1	x	x	x	-1%	-54%	x
CCN(Cc1ccncc1)Cc1nc(-c2ccc(C(=O)OC)cc2)no1	6%	0%	-2%	0%	-24%	-53%
CCOc1cccc2sc(N(CCCN(C)C)C(=O)c3ccc(C(=O)c4ccccc4)cc3)nc12	u	-1%	3%	-4%	147%	10µM*
